In PubChem BioAssay (Tox21) one finds Potency and outcome data, which are given here for 60 molecules.

The target in test [1] is Acetylcholinesterase (Homo sapiens) (UniProt P22303). As to the kind of experiment: Acetylcholinesterase (AChE) small molecule antagonists: colormetric cell-based qHTS assay (AID 1347395). Further: nearly all actives have a fitted effect of over 30% in size. Further: potency means the concentration at half of the fitted maximal effect. An outline of the steps:
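Colorimetric read-out: DTNB detects thiocholine released when cellular AChE in SH-SY5Y cells hydrolyses acetylthiocholine. Cells attached overnight, received compound for 30 min at 37 C, then substrate mix for 90 min at 37 C.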
In general terms: qHTS replaces the single test concentration by a dilution series.

Test [2] shares this target. The test is described as follows: Acetylcholinesterase (AChE) small molecule antagonists: enzyme-based qHTS assay (AID 1347397). Further: nearly all actives have a fitted effect of over 55% in size. Further: potency means the concentration at half of the fitted maximal effect. As to conditions: Potency: AChE enzyme activity inhibition; outcome: AChE enzyme activity inhibition. An outline of the steps:
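Enzyme inhibition was scored from DTNB-detected thiocholine formed by recombinant human AChE acting on acetylthiocholine. The 30 min compound preincubation and 10 min substrate reaction were both run at room temperature, with DMSO as vehicle control.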

The target is the same in test [3]. The test is described as follows: Acetylcholinesterase (AChE) small molecule antagonists: fluorescence cell-based qHTS assay (AID 1347398). Further: nearly all actives have a fitted effect of over 50% in size. Further: potency means the concentration at half of the fitted maximal effect. As to conditions: Potency: AChE activity; outcome: AChE activity. An outline of the steps: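 Endogenous acetylcholinesterase of SH-SY5Y neuroblastoma cells is measured in situ. After overnight attachment and 30 min compound exposure, cells receive acetylthiocholine and Thiolite Green; fluorescence is read after 40 min at room temperature.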

Test [4] shares this target. The test is described as follows: Acetylcholinesterase (AChE) small molecule antagonists: enzyme-based qHTS assay with human liver microsomes (AID 1347399). Further: nearly all actives have a fitted effect of over 60% in size. As to conditions: Potency: qHTS inhibition; outcome: qHTS inhibition. The method in brief:
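Recombinant human AChE (50 mU/mL in the enzyme mix) and human liver microsomes (0.25 mg/mL final) were preincubated with compound and NADPH (0.25 mg/mL final) for 30 min at 37 C. Acetylthiocholine/DTNB was then added; thiocholine was read colorimetrically after 10 min at room temperature.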

Several values for one entry are separate records, joined by “and”; a condition that tells them apart may be missing. Equal entries are not always repeated. Inconclusive results are not listed. Some compounds were tested as several samples or in several runs, with calls that do not always agree. Activity calls are given as the source filed them. The call rests on the fitted dose curve.

Chain of Acetylcholinesterase (Homo sapiens) (P22303 whole entry, looked up): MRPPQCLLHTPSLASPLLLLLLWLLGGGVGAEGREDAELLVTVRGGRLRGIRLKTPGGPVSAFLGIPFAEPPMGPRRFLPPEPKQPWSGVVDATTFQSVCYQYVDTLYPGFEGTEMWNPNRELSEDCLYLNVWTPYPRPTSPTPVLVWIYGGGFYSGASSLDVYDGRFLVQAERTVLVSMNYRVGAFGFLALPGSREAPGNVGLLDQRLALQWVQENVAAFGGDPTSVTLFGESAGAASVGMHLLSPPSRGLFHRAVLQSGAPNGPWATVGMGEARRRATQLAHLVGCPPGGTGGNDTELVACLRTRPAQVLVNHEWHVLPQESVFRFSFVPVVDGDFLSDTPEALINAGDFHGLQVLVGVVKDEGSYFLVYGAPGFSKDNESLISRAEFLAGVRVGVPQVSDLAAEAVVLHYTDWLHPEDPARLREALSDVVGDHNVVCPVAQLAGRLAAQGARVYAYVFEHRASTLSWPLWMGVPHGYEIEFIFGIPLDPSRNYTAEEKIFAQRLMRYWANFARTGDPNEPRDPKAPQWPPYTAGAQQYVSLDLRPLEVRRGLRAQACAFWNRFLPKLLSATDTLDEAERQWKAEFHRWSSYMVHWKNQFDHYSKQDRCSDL

With `O=C(O)CCC(=O)O`, the Potency entry in test [1], in test [2], in test [3] and in test [4] was “inactive” each time.
In the case of `O=C1CCCCCCCCCCCC(=O)OCCO1`, the Potency result in test [1], in test [2], in test [3] and in test [4] was “inactive” each time.
For the molecule `CCC(C)(C)C1CCCCC1OC(C)=O` (stereo not given), the Potency result in test [1], in test [2], in test [3] and in test [4] was “inactive” in each case.
Turning to `CN1C(=O)CC[C@H]1c1cccnc1`, the Potency result in test [1], in test [2], in test [3] and in test [4] was “inactive” each time.
On to `Nc1ncnc(Nc2ccccc2)n1`, for which the Potency result in test [1], in test [2], in test [3] and in test [4] was “inactive” each time.
In the case of `Cc1cc(=O)[nH]c(=O)[nH]1`, the Potency result in test [1], in test [2], in test [3] and in test [4] was “inactive” each time.
On to `CNC(=O)N(c1ccccc1)c1ccccc1`, for which the Potency entry in test [1], in test [2] and in test [4] was “inactive” throughout. For the same molecule, the Potency in test [3] was 35.7 µM (active).
On to `CCCCCOC(=O)CCC`, for which the Potency entry in test [1], in test [2], in test [3] and in test [4] was “inactive” throughout.
On to `O=S(=O)(O)c1ccc(N=Nc2c(O)ccc3cc(S(=O)(=O)O)ccc23)cc1`, for which the Potency entry in test [1], in test [2], in test [3] and in test [4] was “inactive” throughout.
For the molecule `Cc1cc2c(s1)Nc1ccccc1N=C2N1CCN(C)CC1`, the Potency entry in test [1], in test [2], in test [3] and in test [4] was “inactive” in each case.
`NC(=O)c1ncn([C@@H]2O[C@H](CO)[C@@H](O)[C@H]2O)n1`: the Potency entry in test [1], in test [2], in test [3] and in test [4] was “inactive” each time.
As to `C[N+]1(CC2COC(c3ccccc3)(C3CCCCC3)O2)CCCCC1` (stereo not given), the Potency result in test [1], in test [2], in test [3] and in test [4] was “inactive” each time.
Regarding `CC(COCC(C)OC(=O)c1ccccc1)OC(=O)c1ccccc1` (stereo not given), the Potency entry in test [1], in test [2], in test [3] and in test [4] was “inactive” throughout.
For `O=C1O[C@H]([C@H](O)CO)C(O)=C1O`, the Potency result in test [1], in test [2], in test [3] and in test [4] was “inactive” in each case.
`O=C(O)CCCC[C@@H]1SC[C@@H]2NC(=O)N[C@@H]21`: the Potency entry in test [1], in test [2], in test [3] and in test [4] was “inactive” each time.
For the molecule `CC(O)(P(=O)(O)O)P(=O)(O)O`, the Potency entry in test [1], in test [2], in test [3] and in test [4] was “inactive” throughout.
As for `CCCOC(=O)C(C)O` (stereo not given), the Potency result in test [1], in test [2], in test [3] and in test [4] was “inactive” throughout.
Consider `C1COCCN1`, for which the Potency result in test [1], in test [2], in test [3] and in test [4] was “inactive” throughout.
With `Cc1cc(N)no1`, the Potency result in test [1], in test [2], in test [3] and in test [4] was “inactive” in each case.
`CC(C)(C)C(=O)OCOC(=O)[C@@H]1N2C(=O)[C@@H](NC(=O)[C@H](N)c3ccccc3)[C@H]2SC1(C)C`: the Potency result in test [1], in test [2], in test [3] and in test [4] was “inactive” throughout.
For `On1nnc2ccccc21`, the Potency entry in test [1], in test [2], in test [3] and in test [4] was “inactive” each time.
Regarding `CCc1ccc(O)cc1`, the Potency result in test [1], in test [2], in test [3] and in test [4] was “inactive” each time.
Turning to `CC1(C)S[C@@H]2[C@H](NC(=O)C(C(=O)O)c3ccccc3)C(=O)N2[C@H]1C(=O)O` (stereo not given in full), the Potency result in test [1], in test [2], in test [3] and in test [4] was “inactive” in each case.
Take `O=C[O][Al]([O]C=O)[O]C=O`: the Potency entry in test [1], in test [2], in test [3] and in test [4] was “inactive” in each case.
As for `C=C(C)CNCC`, the Potency entry in test [1], in test [2], in test [3] and in test [4] was “inactive” throughout.
Take `CCCCCCCCCCCCCC[N+](C)(C)C`: the Potency result in test [1] and in test [4] was “inactive” each time. Moreover, the Potency in test [2] is 30.6 µM (active) and 70.9 µM (active) and inactive; in test [3], 61.1 µM (active) and 39.9 µM (active).
For the molecule `C[C@@H]1C[C@H]2[C@@H]3CCC4=CC(=O)C=C[C@]4(C)[C@@]3(F)[C@@H](O)C[C@]2(C)[C@@]1(O)C(=O)COC(=O)c1ccncc1`, the Potency entry in test [1], in test [2], in test [3] and in test [4] was “inactive” in each case.
As for `CC1=C(C=O)C(C)(C)CCC1`, the Potency entry in test [1], in test [2], in test [3] and in test [4] was “inactive” throughout.
Turning to `NC(=O)/N=N/C(N)=O`, the Potency is 63.5 µM (active) in test [1]; 71.2 µM (active) in test [2]; 7.12 µM (active) and 31.7 µM (active) in test [3]. In addition, the Potency result in test [4] was “inactive”.
In the case of `O=C1OC(=O)c2cc(-c3ccc4c(c3)C(=O)OC4=O)ccc21`, the Potency entry in test [1], in test [2], in test [3] and in test [4] was “inactive” in each case.
Consider `Cc1c(N(C)CS(=O)(=O)O)c(=O)n(-c2ccccc2)n1C`, for which the Potency result in test [1], in test [2], in test [3] and in test [4] was “inactive” throughout.
With `C=CCS(=O)(=O)O`, the Potency result in test [1], in test [2], in test [3] and in test [4] was “inactive” each time.
Turning to `O=C(O)CC(C(=O)O)S(=O)(=O)O` (stereo not given), the Potency entry in test [1], in test [2], in test [3] and in test [4] was “inactive” each time.
In the case of `CC1=Nc2ccccc2C1(C)C`, the Potency entry in test [1], in test [2], in test [3] and in test [4] was “inactive” each time.
As to `CCS(=O)(=O)c1ccc(OC)c(C(=O)OC)c1`, the Potency result in test [1], in test [2], in test [3] and in test [4] was “inactive” throughout.
On to `NC(CO)C(=O)NNCc1ccc(O)c(O)c1O` (stereo not given), for which the Potency result in test [1], in test [2], in test [3] and in test [4] was “inactive” throughout.
Take `O=Cc1ccccc1Cl`: the Potency entry in test [1], in test [2], in test [3] and in test [4] was “inactive” throughout.
For the molecule `Nc1ccc2cc(S(=O)(=O)O)cc(O)c2c1N=Nc1ccccc1C(F)(F)F`, the Potency result in test [1], in test [2], in test [3] and in test [4] was “inactive” throughout.
With `CO[C@]1(NC(=O)CSC(F)F)C(=O)N2C(C(=O)O)=C(CSc3nnnn3CCO)CO[C@H]21`, the Potency entry in test [1], in test [2], in test [3] and in test [4] was “inactive” in each case.
Turning to `CC[C@H](C)C(=O)O[C@H]1C[C@@H](C)C=C2C=C[C@H](C)[C@H](CC[C@@H]3C[C@@H](O)CC(=O)O3)[C@H]21`, the Potency entry in test [1], in test [2], in test [3] and in test [4] was “inactive” in each case.
In the case of `OC(CCN1CCCCC1)(c1ccccc1)C1CCCCC1` (stereo not given), the call in test [1], in test [2], in test [3] and in test [4] was inactive.
On to `CN(C)CCN1CCOCC1`, for which the Potency result in test [1], in test [2], in test [3] and in test [4] was “inactive” throughout.
On to `CCCCCCCCCCCCCCCBr`, for which the Potency entry in test [1], in test [2], in test [3] and in test [4] was “inactive” in each case.
Take `C=CCOc1cc(Cl)ccc1C(=O)NCCN(CC)CC`: the Potency result in test [1], in test [2], in test [3] and in test [4] was “inactive” throughout.
In the case of `Cc1oc(-c2ccccc2)nc1CCOc1cccc2c1ccn2CCC(=O)O`, the Potency result in test [1], in test [2], in test [3] and in test [4] was “inactive” throughout.
As to `O=C(Cl)c1ccc(Cl)cc1Cl`, the Potency entry in test [1], in test [2], in test [3] and in test [4] was “inactive” in each case.
For `Cn1cccc1`, the Potency entry in test [1], in test [2], in test [3] and in test [4] was “inactive” throughout.
Turning to `COc1ccc(C(=O)c2cccc(O)c2)c(OC)c1`, the Potency result in test [1], in test [2], in test [3] and in test [4] was “inactive” in each case.
Consider `CCCCCCCOC(=O)CCC`, for which the Potency result in test [1], in test [2], in test [3] and in test [4] was “inactive” each time.
Take `COc1ccc(Nc2ccccc2)c(C)c1`: the Potency entry in test [1], in test [2], in test [3] and in test [4] was “inactive” throughout.
`CNC1CCCN(c2c(F)cc3c(=O)c(C(=O)O)cn(C4CC4)c3c2OC)C1` (stereo not given): the Potency result in test [1], in test [2], in test [3] and in test [4] was “inactive” in each case.
`Cc1oc(-c2ccccc2)nc1CCC(=O)c1ccc(CC2SC(=O)NC2=O)cc1` (stereo not given): the Potency entry in test [1], in test [2], in test [3] and in test [4] was “inactive” each time.
On to `O=Nc1ccc(NO)cc1`, for which the Potency entry in test [1], in test [2], in test [3] and in test [4] was “inactive” in each case.
As to `Oc1ccc(Sc2ccc(O)cc2)cc1`, the Potency entry in test [1], in test [2], in test [3] and in test [4] was “inactive” throughout.
For `CC1=C(C/C=C(\C)CCC[C@H](C)CCC[C@H](C)CCCC(C)C)C(=O)c2ccccc2C1=O`, the Potency result in test [1], in test [2], in test [3] and in test [4] was “inactive” each time.
Turning to `CC1CCC(C(C)C)C(O)C1` (stereo not given), the Potency entry in test [1], in test [2], in test [3] and in test [4] was “inactive” throughout.
Take `Cc1cc(=O)oc2cc(O)cc(O)c12`: the Potency result in test [1], in test [2], in test [3] and in test [4] was “inactive” each time.
`CC1(C)C2=CCCC(C)(C)[C@]23CC[C@H]1C3`: the Potency result in test [1], in test [2], in test [3] and in test [4] was “inactive” throughout.
As to `Cc1ccccc1Br`, the Potency result in test [1], in test [2], in test [3] and in test [4] was “inactive” each time.
Consider `OC[C@H]1O[C@@H](Oc2ccc(O)cc2)[C@H](O)[C@@H](O)[C@@H]1O`, for which the Potency result in test [1], in test [2], in test [3] and in test [4] was “inactive” throughout.
